# ± gives the standard deviation of the averaged measurements. Over roughly 2,900 compounds, “NF-kB SEAP reporter activity, fold change vs agonist alone” has its median near 0.99; the highest 2% begin near 2.6. The full list was thinned out, with the highest values kept by preference.
# Tests used:
# [1] = system: RAW-Dual; test: NF-kB SEAP reporter activity, fold change vs agonist alone; higher = enhanced NF-kB activity
# Procedure, shortened: (§1)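 Cytotoxic wells were those whose IncuCyte confluency was below 70% of agonist controls in both mask sets. The cells were RAW-Dual macrophages at 50,000 cells/well in DMEM on 384-well plates, dosed with 50 nL of library stock by pin tool, stimulated with a PRR agonist 1 h later, and kept at 37 °C, 5% CO2 for 20 hours. IRF and NF-κB reporter activity, as fold change over agonist-alone wells, came from supernatant read by QuantiLuc luminescence and QuantiBlue absorbance, respectively.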
# [2] = system: RAW-Dual; test: NF-kB SEAP reporter activity, fold change vs agonist alone; cytotoxicity flag (confluency mask): not cytotoxic; higher = enhanced NF-kB activity
# Procedure, shortened: as §1
# [3] = system: RAW-Dual; test: NF-kB SEAP reporter activity, fold change vs agonist alone; cytotoxicity flag (confluency mask): cytotoxic (confluency <70% of control); higher = enhanced NF-kB activity
# Procedure, shortened: as §1
# [4] = library stock concentration (final ~1000-fold dilution): 10 mM, cytotoxicity flag (confluency mask): not cytotoxic, agonist: Imiquimod (TLR7) […]
# [5] = library stock concentration (final ~1000-fold dilution): 10 mM, cytotoxicity flag (confluency mask): not cytotoxic, agonist: MPLA (TLR4) […]
# [6] = agonist: ODN 1826 (TLR9) 0.5 ug/mL
# [7] = agonist: Pam2CSK4 (TLR2/6) 0.1 ug/mL
# [8] = agonist: Pam3CSK4 (TLR2/1) 0.1 ug/mL
# [9] = library stock concentration (final ~1000-fold dilution): 10 mM, cytotoxicity flag (confluency mask): cytotoxic (confluency <70% of control), agonist: Imiquimod (TLR7) […]
# [10] = library stock concentration (final ~1000-fold dilution): 10 mM, cytotoxicity flag (confluency mask): cytotoxic (confluency <70% of control), agonist: MPLA (TLR4) […]
smiles,measurement,setting,value
CCN1CCN(Cc2ccc(-c3cc4c(NC(C)c5ccccc5)ncnc4[nH]3)cc2)CC1 (centres undefined),NF-kB SEAP reporter activity,[1]; [4],1.59
same,NF-kB SEAP reporter activity,[1]; [5],0.93
CCN1CCN(Cc2ccc(-c3cc4c(NC(C)c5ccccc5)ncnc4[nH]3)cc2)CC1 (centres undefined) (library stock concentration (final ~1000-fold dilution): 10 mM),NF-kB SEAP reporter activity,[2]; agonist: LPS (TLR4) 0.1 ug/mL,0.832
same,NF-kB SEAP reporter activity,[2]; [6],0.215
same,NF-kB SEAP reporter activity,[2]; [7],1.02
same,NF-kB SEAP reporter activity,[2]; [8],1.01
CN1CCC(c2c(O)cc(O)c3c(=O)cc(-c4ccccc4Cl)oc23)C(O)C1.Cl (centres undefined) (library stock concentration (final ~1000-fold dilution): 10 mM),NF-kB SEAP reporter activity,[2]; agonist: LPS (TLR4) 0.1 ug/mL,0.188
same,NF-kB SEAP reporter activity,[2]; [6],0.968
same,NF-kB SEAP reporter activity,[2]; [7],0.469
same,NF-kB SEAP reporter activity,[2]; [8],1.44
CN1CCC(c2c(O)cc(O)c3c(=O)cc(-c4ccccc4Cl)oc23)C(O)C1.Cl (centres undefined),NF-kB SEAP reporter activity,[1]; [4],1.64
same,NF-kB SEAP reporter activity,[1]; [5],1.49
CC1(N)CCN(c2cnc(-c3cccc(Cl)c3Cl)c(N)n2)CC1.Cl,NF-kB SEAP reporter activity,[1]; [4],1.11
same,NF-kB SEAP reporter activity,[1]; [5],1.18
CC1(N)CCN(c2cnc(-c3cccc(Cl)c3Cl)c(N)n2)CC1.Cl (library stock concentration (final ~1000-fold dilution): 10 mM),NF-kB SEAP reporter activity,[2]; agonist: LPS (TLR4) 0.1 ug/mL,1.2
same,NF-kB SEAP reporter activity,[2]; [6],0.647
same,NF-kB SEAP reporter activity,[2]; [7],0.778
same,NF-kB SEAP reporter activity,[2]; [8],0.701
Cl.NCCCCC(N)C(=O)O (centres undefined) (library stock concentration (final ~1000-fold dilution): 10 mM water),NF-kB SEAP reporter activity,[2]; agonist: LPS (TLR4) 0.1 ug/mL,1.04
same,NF-kB SEAP reporter activity,[2]; [6],1.11
same,NF-kB SEAP reporter activity,[2]; [7],1.21
same,NF-kB SEAP reporter activity,[2]; [8],1.17
Cl.NCCCCC(N)C(=O)O (centres undefined),NF-kB SEAP reporter activity,"[1]; library stock concentration (final ~1000-fold dilution): 10 mM water, cytotoxicity flag (confluency mask): not cytotoxic, agonist: Imiquimod (TLR7) […]",0.925
same,NF-kB SEAP reporter activity,"[1]; library stock concentration (final ~1000-fold dilution): 10 mM water, cytotoxicity flag (confluency mask): not cytotoxic, agonist: MPLA (TLR4) […]",1.06
CCOC(=O)C(CCc1ccccc1)NC(C)C(=O)N1CCCC1C(=O)O.O=C(O)/C=C\C(=O)O (centres undefined) (library stock concentration (final ~1000-fold dilution): 10 mM),NF-kB SEAP reporter activity,[2]; agonist: LPS (TLR4) 0.1 ug/mL,1.08
same,NF-kB SEAP reporter activity,[2]; [6],1.04
same,NF-kB SEAP reporter activity,[2]; [7],1.03
same,NF-kB SEAP reporter activity,[2]; [8],1.02
CCOC(=O)C(CCc1ccccc1)NC(C)C(=O)N1CCCC1C(=O)O.O=C(O)/C=C\C(=O)O (centres undefined),NF-kB SEAP reporter activity,[1]; [4],0.942
same,NF-kB SEAP reporter activity,[1]; [5],1.06
CC12CCC(O)CC1=CCC1C2CCC2(C)C(C(O)CC(O)(C(F)(F)F)C(F)(F)F)CCC12 (centres undefined),NF-kB SEAP reporter activity,[1]; [4],0.815
same,NF-kB SEAP reporter activity,[1]; [5],0.786
CC12CCC(O)CC1=CCC1C2CCC2(C)C(C(O)CC(O)(C(F)(F)F)C(F)(F)F)CCC12 (centres undefined) (library stock concentration (final ~1000-fold dilution): 10 mM),NF-kB SEAP reporter activity,[2]; agonist: LPS (TLR4) 0.1 ug/mL,0.54
same,NF-kB SEAP reporter activity,[2]; [6],0.663
same,NF-kB SEAP reporter activity,[2]; [7],0.739
same,NF-kB SEAP reporter activity,[2]; [8],0.489
O=C(Nc1ccc2[nH]nc(-c3ccc4[nH]ccc4c3)c2c1)c1c(Cl)cccc1Cl,NF-kB SEAP reporter activity,[1]; [9],0.55
same,NF-kB SEAP reporter activity,[1]; [10],0.704
O=C(Nc1ccc2[nH]nc(-c3ccc4[nH]ccc4c3)c2c1)c1c(Cl)cccc1Cl (library stock concentration (final ~1000-fold dilution): 10 mM),NF-kB SEAP reporter activity,[3]; agonist: LPS (TLR4) 0.1 ug/mL,0.946
same,NF-kB SEAP reporter activity,[3]; [6],0.844
same,NF-kB SEAP reporter activity,[3]; [7],0.0858
same,NF-kB SEAP reporter activity,[3]; [8],0.202
C=CC(=O)N1CCC(Oc2nc(Nc3ccc(N4CCC(N5CCN(C)CC5)CC4)cc3)c(C(N)=O)nc2CC)C1 (centres undefined) (library stock concentration (final ~1000-fold dilution): 10 mM),NF-kB SEAP reporter activity,[3]; agonist: LPS (TLR4) 0.1 ug/mL,1.06
same,NF-kB SEAP reporter activity,[3]; [6],0.194
same,NF-kB SEAP reporter activity,[3]; [7],0.507
same,NF-kB SEAP reporter activity,[3]; [8],0.542
C=CC(=O)N1CCC(Oc2nc(Nc3ccc(N4CCC(N5CCN(C)CC5)CC4)cc3)c(C(N)=O)nc2CC)C1 (centres undefined),NF-kB SEAP reporter activity,[1]; [9],0.967
same,NF-kB SEAP reporter activity,[1]; [10],1.62
CC1OC(OC2C(=O)c3c(O)cc(O)cc3OC2c2ccc(O)cc2)C(O)C(O)C1O (centres undefined) (library stock concentration (final ~1000-fold dilution): 10 mM),NF-kB SEAP reporter activity,[2]; agonist: LPS (TLR4) 0.1 ug/mL,1.09 ± 0.015
same,NF-kB SEAP reporter activity,[2]; [6],0.9919 ± 0.0043
same,NF-kB SEAP reporter activity,[2]; [7],1.06 ± 0.064
same,NF-kB SEAP reporter activity,[2]; [8],1.39 ± 0.41
CC1OC(OC2C(=O)c3c(O)cc(O)cc3OC2c2ccc(O)cc2)C(O)C(O)C1O (centres undefined),NF-kB SEAP reporter activity,[1]; [4],1.03 ± 0.025
same,NF-kB SEAP reporter activity,[1]; [5],1.04 ± 0.041
O=C1NC(=O)C(c2cnc3ccccn23)=C1c1cn2c3c(cc(F)cc13)CN(C(=O)N1CCCCC1)CC2,NF-kB SEAP reporter activity,[1]; [4],2.62
same,NF-kB SEAP reporter activity,[1]; [5],2.43
O=C1NC(=O)C(c2cnc3ccccn23)=C1c1cn2c3c(cc(F)cc13)CN(C(=O)N1CCCCC1)CC2 (library stock concentration (final ~1000-fold dilution): 10 mM),NF-kB SEAP reporter activity,[2]; agonist: LPS (TLR4) 0.1 ug/mL,3.19
same,NF-kB SEAP reporter activity,[2]; [6],2.72
same,NF-kB SEAP reporter activity,[2]; [7],1.42
same,NF-kB SEAP reporter activity,[2]; [8],1.84
CC(C(=O)Nc1ccc(Cl)cc1)C1CCC(c2ccnc3ccc(F)cc23)CC1 (centres undefined) (library stock concentration (final ~1000-fold dilution): 10 mM),NF-kB SEAP reporter activity,[2]; agonist: LPS (TLR4) 0.1 ug/mL,0.974
same,NF-kB SEAP reporter activity,[2]; [6],1.05
same,NF-kB SEAP reporter activity,[2]; [7],0.52
same,NF-kB SEAP reporter activity,[2]; [8],0.738
CC(C(=O)Nc1ccc(Cl)cc1)C1CCC(c2ccnc3ccc(F)cc23)CC1 (centres undefined),NF-kB SEAP reporter activity,[1]; [4],1.51
same,NF-kB SEAP reporter activity,[1]; [5],1.55
COc1ccc(CNCc2cccc3ccccc23)cc1.Cl (library stock concentration (final ~1000-fold dilution): 10 mM),NF-kB SEAP reporter activity,[2]; agonist: LPS (TLR4) 0.1 ug/mL,1.45
same,NF-kB SEAP reporter activity,[2]; [6],0.82
same,NF-kB SEAP reporter activity,[2]; [7],1.04
same,NF-kB SEAP reporter activity,[2]; [8],1.06
COc1ccc(CNCc2cccc3ccccc23)cc1.Cl,NF-kB SEAP reporter activity,[1]; [4],1.34
same,NF-kB SEAP reporter activity,[1]; [5],1.44
COC1CC2CCC(C)C(O)(O2)C(=O)C(=O)N2CCCCC2C(=O)OC(C(C)CC2CCC(OCCO)C(OC)C2)CC(=O)C(C)C=C(C)C(O)C(OC)C(=O)C(C)CC(C)C=CC=CC=C1C (centres undefined) (library stock concentration (final ~1000-fold dilution): 10 mM),NF-kB SEAP reporter activity,[2]; agonist: LPS (TLR4) 0.1 ug/mL,1.83
same,NF-kB SEAP reporter activity,[2]; [6],1.7
same,NF-kB SEAP reporter activity,[2]; [7],0.629
same,NF-kB SEAP reporter activity,[2]; [8],0.915
COC1CC2CCC(C)C(O)(O2)C(=O)C(=O)N2CCCCC2C(=O)OC(C(C)CC2CCC(O)C(OC)C2)CC(=O)C(C)C=C(C)C(O)C(OC)C(=O)C(C)CC(C)C=CC=CC=C1C (centres undefined) (library stock concentration (final ~1000-fold dilution): 10 mM),NF-kB SEAP reporter activity,[2]; agonist: LPS (TLR4) 0.1 ug/mL,1.57
same,NF-kB SEAP reporter activity,[2]; [6],1.11
same,NF-kB SEAP reporter activity,[2]; [7],0.536
same,NF-kB SEAP reporter activity,[2]; [8],0.77
COC1CC2CCC(C)C(O)(O2)C(=O)C(=O)N2CCCCC2C(=O)OC(C(C)CC2CCC(O)C(OC)C2)CC(=O)C(C)C=C(C)C(O)C(OC)C(=O)C(C)CC(C)C=CC=CC=C1C (centres undefined) (library stock concentration (final ~1000-fold dilution): .1 mM),NF-kB SEAP reporter activity,[2]; agonist: LPS (TLR4) 0.1 ug/mL,1.2
same,NF-kB SEAP reporter activity,[2]; [6],1.31
same,NF-kB SEAP reporter activity,[2]; [7],1.53
same,NF-kB SEAP reporter activity,[2]; [8],1.44

# Reference: the supplement of paper PMC10037445
